Shown are actives, neighbours in structure and some others; about 2.9% of the full set was active somewhere.
ADAM17 inh = inhibitors of human ADAM17; P78536; recombinant ADAM17, EDANS/DABCYL FRET peptide cleavage; inhibition, % at 6.95 µM; hit rate 0.83% among 370,000; AID 720648;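 active means inhibition above the mean of compounds lying between control limits plus 3 SD, set per campaign, cut at about 8.5% in these data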;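 further: 0% = DMSO-only wells as the low control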
KLK7 zymogen act = activates the human kallikrein-7 zymogen. purified proKLK7, EDANS-DABCYL substrate fluorescence; 100% is mature enzyme control, 0% vehicle. hit rate 0.9% among 370,000. activation, % at 7 µM;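 active means activation above the mean of all tested compounds plus 3 SD, computed per campaign excluding outliers beyond control limits, cut at about 13% in these data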
PLCb3 inh = inhibitors of human phospholipase C beta3; Purified PLC-beta3, fluorogenic substrate, fluorescence; AID 720704; inhibition, % at 12.2 µM; hit rate 0.18% among 370,000; in the data active means inhibition above about 11%;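 further: 0% = median of compound wells on plate and 100% = full blocker control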
ADAM10 inh = inhibits human ADAM10; recombinant ADAM10, EDANS/DABCYL FRET peptide cleavage, 3 h; inhibition, % at 7 µM; hit rate 0.62% among 370,000; AID 720582;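 active means inhibition above a per-campaign cutoff equal to the mean of compounds falling between control-based bounds plus 3 SD, cut at about 20% in these data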;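 further: 0% = DMSO wells while the 100% control is not disclosed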
PLCg1 inh = PLC-gamma1 (human) inhibition, primary screen; P19174; hit rate 0.84% among 370,000; purified PLC-gamma1, fluorogenic substrate, fluorescence; inhibition, % at 12.2 µM; in the data active means inhibition above about 9.5%
ADAM10 confirm = confirmation of inhibitors of human ADAM10. shares compounds with ADAM10 inh. ADAM10 QFRET peptide cleavage, EDANS fluorescence. inhibition, % at 6.95 µM. hit rate 1% among 2,100;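 active means inhibition above about 20% chosen separately for each screening run, limit read from the data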;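 further: 0% = DMSO wells and 100% = marimastat wells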
ADAM17 ctr = inhibits human ADAM17 in ADAM10 exosite counter-screen; shares compounds with ADAM10 inh; ADAM17 QFRET peptide cleavage, EDANS fluorescence; inhibition, % at 6.95 µM; hit rate 0.5% among 2,100; AID 743214;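 active means mean triplicate inhibition above the solvent-only control wells' mean plus 3 SD, cut at about 12% in these data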;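 further: 0% = DMSO wells and 100% = marimastat wells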
Starred values were filed as active, the others as inactive; . = no result shown; ! = not active in a repeat.

SMILES | ADAM17 inh | KLK7 zymogen act | PLCb3 inh | ADAM10 inh | PLCg1 inh | ADAM10 confirm | ADAM17 ctr
CCNS(=O)(=O)c1ccc(CCC(=O)NCc2ccncc2)cc1 | -4 | 0 | -4 | 15 | 0 | . | .
COc1ccc2c(c1)OC[C@H]1[C@H]2N2C(=O)CN(Cc3ccc(C)cc3)C(=O)[C@@]2(C)[C@H]1c1ccccc1 | 2 | -1 | 2 | 20* | 2 | 6 | 2
Oc1ccc(C[C@@H]2CNCCN2CCc2cccc3ccccc23)cc1 | -2 | 0 | 1 | 0 | 0 | . | .
O=C(CNC(=O)c1ccccc1F)NCC(c1cccs1)N1CCOCC1 (stereo not drawn) | -1 | -1 | -9 | -14 | 3 | . | .
COc1ccc(OC(F)(F)F)cc1CC1(C)C(=O)Nc2ccc(-c3ccsc3)cc21 (stereo not drawn) | 9 | -1 | -3 | 26* | 8 | 11 | 3
CN(c1ccccc1)S(=O)(=O)c1ccc(NC(=O)c2ccc(F)cc2)cc1 | 7 | 0 | -7 | 21* | 3 | 3 | 1
Cc1cc(NC(=O)C(C)SCC(=O)Nc2nnc(CC(C)C)s2)no1 (stereo not drawn) | 1 | 0 | -5 | 82* | 4 | 1 | 0
O=C(Nc1cc(Cl)ccc1-n1cncn1)c1cccc(S(=O)(=O)N2CCOCC2)c1 | -5 | -1 | -2 | 93* | 0 | -1 | 0
COc1cc(S(=O)(=O)NCC2(N3CCCCC3)CCCCC2)ccc1NC(C)=O | -5 | 0 | -3 | -2 | 2 | . | .
CC1(C)SC(=S)N(/N=C/c2ccccc2)C1N(O)C(=O)Nc1ccc([N+](=O)[O-])cc1 (stereo not drawn) | 6 | 0 | 8 | 22* | 8 | 3 | 0
COc1ccc(NC(=O)CN(C)C(=O)c2cn(-c3ccccc3)nc2-c2ccc(OC)cc2)cc1 | 7 | 1 | 2 | 26* | 7 | 0 | 1
COc1ccc(C(O)c2nc(-c3ccccc3)cs2)cc1 (stereo not drawn) | 2 | 0 | 2 | 0 | 0 | . | .
CCCCN1CC(N2CCN(C(=O)c3ccco3)CC2)CS1(=O)=O (stereo not drawn) | -7 | 1 | 1 | -11 | -1 | . | .
CCOC(=O)c1c(C)nc2ccc(Cl)cc2c1-c1ccccc1 | 2 | 0 | 2 | 7 | 6 | . | .
C[C@@H]1CN([C@@H](C)CO)C(=O)c2cccc(NC(=O)Nc3ccc(F)cc3)c2O[C@@H]1CN(C)Cc1ccc(Oc2ccccc2)cc1 | 4 | 1 | 0 | 21* | 2 | 7 | 2
O=C1N(CCCO)CCC12CCC(c1ccccc1)CC2 (stereo not drawn) | 3 | 0 | -2 | 88*! | 1 | 1 | 0
Cc1ccc(S(=O)(=O)Nc2cc(C(=O)O)ccc2N2CCC(C)CC2)cc1C | -4 | 0 | 4 | -7 | -2 | . | .
COc1cccc(CNC(=O)COC(=O)CCc2cc(OC)c(OC)c(OC)c2)c1 | -1 | 0 | -4 | -10 | -1 | . | .
COC(=O)[C@]12C[C@H](CC(=O)NCCC(C)C)C(=O)N(Cc3ccccc3)C1=C[C@H](C1CCCC1)O[C@@H]2C | 0 | 0 | 2 | 12 | 0 | . | .
COc1ccc(CNC(=O)COC(=O)Cc2ccc(Br)cc2)cc1 | 0 | 0 | -5 | -6 | 0 | . | .
CCc1ccc([C@H]2[C@@H]3C(=O)C[C@@H]4C(=O)N(C5CCCCC5)C(=O)[C@@H]4[C@@H]3CN2S(=O)(=O)c2ccc(C)cc2)cc1 | 8 | 0 | 6 | 20* | 1 | 5 | 1
CCOC(=O)c1ccc(NC(=O)c2ccccc2)cc1 | -2 | 0 | 0 | 0 | 4 | . | .
Cc1cccc(N2CCN(S(=O)(=O)c3ccc4c(c3)CC(=O)N4C)CC2)c1C | 1 | 0 | -4 | 21* | -1 | 1 | 1
C[C@]12C(=O)N(c3ccc(Br)cc3)C(=O)N1[C@@H]1c3ccccc3OC[C@@H]1[C@H]2c1ccccc1 | 8 | 1 | 6 | 23* | 3 | 7 | 1
COc1ccc(CCNC(=O)CCNS(=O)(=O)c2cccc3nonc23)cc1OC | -4 | 0 | 0 | 4 | -5 | . | .
SMILES | ADAM17 inh | KLK7 zymogen act | PLCb3 inh | ADAM10 inh | PLCg1 inh | ADAM10 confirm | ADAM17 ctr
C[C@H]1COc2cccc(N3CCC[C@@H]3CO)c2S(=O)(=O)N1 | 3 | 0 | -2 | -4 | 7 | . | .
Cc1ccc(NC(=O)NCC2CC2(Cl)Cl)cc1 (stereo not drawn) | -1 | 0 | -4 | -2 | -2 | . | .
CC1(C)CC2CC(C)(CN2C(=O)COC(=O)c2cc(Cl)cc(Cl)c2N)C1 (stereo not drawn) | -55 | -3 | -46 | -148 | -35 | . | .
CC(O)(c1ccc(F)c(F)c1)c1nc(-c2ccc(F)c(Cl)c2)cs1 (stereo not drawn) | 8 | 0 | 0 | 22* | 4 | 8 | 3
C=CCn1c(COc2ccccc2)nnc1SCC(=O)Nc1ccc(Oc2ccccc2)cc1 | 6 | 0 | -1 | 21* | -2 | 3 | 0
Cc1ccc([C@@H]2CC(=O)[C@@H]3CN(S(=O)(=O)c4ccc(C)cc4)[C@H](c4cccc5ccccc45)C[C@@H]3N2S(=O)(=O)c2ccc(Cl)cc2)cc1 | -2 | 0 | 1 | -6 | 2 | . | .
O=S(=O)(c1cccc(C(F)(F)F)c1)N1CCC(CO)(CCCc2ccccc2)CC1 | 8 | 0 | -10 | 22* | -1 | 1 | 1
COc1ccc(N(C)S(=O)(=O)c2cccc(C(=O)Nc3cc(OC)ccc3OC)c2)cc1 | 7 | 1 | -11 | 21* | -9 | 7 | 2
Cc1ccc(OCC(O)Cn2c3ccccc3c3ccccc32)cc1 (stereo not drawn) | 7 | 0 | 4 | 21* | -1 | 18 | 7
CC1CCCN(c2ccc(C(=O)Nc3ccc4c(c3)OCO4)cc2[N+](=O)[O-])C1 (stereo not drawn) | 6 | 0 | 6 | 19 | 6 | . | .
CC(O)(c1cccc(F)c1)c1nc(-c2csc3ccccc23)cs1 (stereo not drawn) | 6 | 1 | 0 | 23* | 0 | 8 | 3
CCCCNC(=O)O[C@H]1CC[C@@]23CCCN2C(=O)CCC[C@H]3[C@H]1CCC | -8 | . | 3 | -2 | 8 | . | .
Cc1ccccc1/C=N/NC(=O)c1ccc(-n2cnnn2)cc1 | -2 | 0 | -4 | -2 | -4 | . | .
OC(c1ccccc1)(c1nc(-c2ccc(F)c(Cl)c2)cs1)C(F)(F)F (stereo not drawn) | 8 | 1 | 2 | 22* | 8 | 9 | 3
COC(=O)[C@]1(CNC(=O)C(F)(F)F)CC(=O)N(C)[C@@H]1c1ccccc1 | -1 | 0 | 5 | -2 | 3 | . | .
Cc1ccc(S(=O)(=O)Nc2ccccc2NS(=O)(=O)c2ccc(C)cc2)cc1 | 5 | 1 | 1 | 22* | 0 | 5 | 1
